Out of some 290,000 compounds screened, about 2,700 (0.93%) were called active. No rule for the calls is given here. The list comes from a sample in which actives are over-represented; it also holds similar structures and randomly drawn compounds.
Biological target: Eukaryotic translation initiation factor 4H (Homo sapiens) (UniProt Q15056)
Experiment: eIF4H binding inhibition – biochemical, uHTS, fluorescence polarization, translation initiation inhibitor project, primary screen (AID 2012);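 also: calls also rest on retests at 20 µM and on dose response follow-up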
Details: eIF4H fluorescence polarization binding assay, stronger effect = higher value

SMILES | inhibition (at 35 µM) | inhibition (confirmation average, at 20 µM) [%]
CS(=O)(=O)N1CCc2nc(-c3ccccc3)sc2C1 | -3.4% (inactive) | –
O=C1CCCC2=C1C(c1cccs1)CC(=O)N2c1ccc(F)cc1 (stereo not drawn) | -3.5% (inactive) | –
C=CCn1c(=S)[nH]c2scc(-c3ccco3)c2c1=O | 94.1% (active) | –
CC1(OC(=O)CCc2ccccc2)C(=O)C=C2C=C(c3ccc(C#N)cc3)N(CCc3ccccn3)C=C2C1=O (stereo not drawn) | 35.9% (inactive) | –
Cc1cc(/C=C2/SC(=O)N(CC(=O)N3CCCC3)C2=O)c(C)n1C | 8.5% (inactive) | –
O=C(/C=C/c1ccc2c(c1)OCO2)NCc1cn2cc(Cl)ccc2n1 | -3.3% (active) | 76.4
Cn1c(CCNS(=O)(=O)c2ccc(F)cc2)nnc1SCc1cccnc1 | -0.9% (inactive) | –
Fc1cc(F)c2nc(N3CCOCC3)sc2c1 | -7.8% (inactive) | –
Cc1cccc(-c2nc3ccc(C(=O)NCCN4CCN(C)CC4)cc3nc2-c2cccc(C)c2)c1 | -1.5% (inactive) | –
CC(=O)Oc1ccc(-c2cccc(C(=O)N3CCCCC3)c2)cc1 | 5.5% (inactive) | –
Cc1ccc(S(=O)(=O)N2CCC(C)CC2)cc1C(=O)NCc1ccccn1 | -2.5% (inactive) | –
Cc1nc(N2CCOCC2)sc1C(=O)NN | 0.1% (inactive) | –
COc1ccc(/C=N/NC(=O)c2cccc(C(F)(F)F)c2)cc1 | -2.2% (inactive) | –
CCN(CC)C(=O)CSC(Nc1cccc(F)c1)=C(C#N)C#N | 63% (active) | 56.7
O=C(Nc1ccc(Cl)c(Cl)c1)c1ccccc1NC(=O)C1CC=CCC1C(=O)O (stereo not drawn) | -5.2% (inactive) | –
COc1cccc(NC(=O)C2CCCN(c3ncnc4c3nc3n4CCCCC3)C2)c1 (stereo not drawn) | 2.9% (inactive) | –
CS(=O)(=O)Nc1ccccc1N=C(c1ccccc1)c1ccccc1 | 1.1% (inactive) | –
COc1ccc(CC(=O)N/N=C(\C)c2ccccn2)cc1 | 7.3% (inactive) | –
Cc1ccc(N=C2NC(=O)/C(=C/C=C/c3ccco3)S2)cc1C | 75.9% (active) | 90.3
Cc1ccnc(NC(=O)CCNS(=O)(=O)c2ccc(C)c(C)c2)c1 | -10.9% (inactive) | –
CCCOc1ccc(/C=N/NC(=O)C2CC2)c(OCCC)c1 | -12.1% (inactive) | –
CCCCc1nc2cc(C(=O)N3CCCCC3CCO)ccc2o1 (stereo not drawn) | -1.1% (inactive) | –
O=C(NCc1ccco1)/C(=C/c1ccco1)NC(=O)c1ccccc1 | 3.9% (inactive) | –
NS(=O)(=O)c1ccc(NC(=O)COC(=O)c2ccco2)cc1 | -10.4% (active) | 80.1

SMILES | inhibition (at 35 µM) | inhibition (confirmation average, at 20 µM) [%]
COc1cc2c(C(=O)N3CCN(C)CC3)c(CSc3ccccc3)n(C)c2cc1Br | 1.1% (active) | 81.5
Cn1c(=O)c2ccccc2n(CC(=O)Nc2ccc3c(c2)OCCO3)c1=O | -5.6% (inactive) | –
CN(Cc1ccccc1)CC(O)COc1ccc(CNCc2cc3ccccc3s2)cc1 (stereo not drawn) | -2% (inactive) | –
CCCC(=O)C1CCN(Cc2ccccc2)CC1 | 7.7% (active) | 89.5
CC(=O)Nc1ccc(/C=N/Nc2ccc(C(=O)c3c(C)cc4ccccn34)cc2[N+](=O)[O-])cc1 | 8.5% (inactive) | –
O=C(CNC(=O)c1ccc(Br)o1)NCC1CCCO1 (stereo not drawn) | -11.8% (inactive) | –
Cc1cc(=O)[nH]c(SCc2cc(Cl)ccc2OC(F)F)n1 | -16.4% (inactive) | –
CN(C)S(=O)(=O)N1CCC(Oc2cccc(C(=O)NCCCC3CCCC3)c2)CC1 | -18.3% (inactive) | –
O=C(OCC1O[C@@H](OC(=O)c2cc(O)c(O)c(O)c2)[C@@H](OC(=O)c2cc(O)c(O)c(O)c2)[C@@H](OC(=O)c2cc(O)c(O)c(O)c2)[C@@H]1OC(=O)c1cc(O)c(O)c(O)c1)c1cc(O)c(O)c(O)c1 (stereo partly drawn) | 92% (active) | –
CN(C(=O)CCNC(=O)Cn1ccc2ccccc2c1=O)c1ccc(Br)cc1 | 1.5% (inactive) | –
O=C(CCc1nnc2ccc(NCc3ccccc3Cl)nn12)NCC1CCN(C2CCCC2)C1 (stereo not drawn) | 13.5% (inactive) | –
CCOc1ccccc1NC(=O)CCc1nnc2ccc(NCc3ccco3)nn12 | 13.1% (inactive) | –
O=C(COc1ccc(Cl)cc1)Nc1ccccc1CO | -15.9% (inactive) | –
Cc1ccc(NC(=O)CSc2nn3c(=O)c(C)nnc3s2)cc1Cl | -27.5% (inactive) | –
Cc1c(C)c(C)c2[nH]c(=S)[nH]c2c1C | -4.2% (inactive) | –
COc1ccc(Cc2nnc(NC(=O)c3ccc(OC)cc3OC)s2)cc1 | 4.9% (inactive) | –
N#CC1=C(N)Oc2c(sc3ccccc23)C1c1ccco1 (stereo not drawn) | 74% (active) | –
CC(C)CC(O)C1CCN(C(=O)CCc2nnc(-c3ccc4c(c3)OCO4)o2)CC1 (stereo not drawn) | 11.1% (inactive) | –
CC(Sc1nc2cc(Cl)ccc2s1)C(=O)Nc1ccc2c(c1)OCO2 (stereo not drawn) | 1.8% (active) | 65.1
CCOC(=O)CNC(=O)CSc1nc2cccnc2n1CC | 5.8% (inactive) | –
CC(=O)N1c2ccc(S(=O)(=O)N(C)CC(=O)N(C)Cc3ccccc3)cc2CC1C (stereo not drawn) | 2.8% (inactive) | –
CC(=O)Nc1ccc(NC(=O)c2sc3nc4c(c(-c5ccc(C)cc5)c3c2N)CCC4)cc1 | -0.5% (inactive) | –
CC(=O)c1ccc(NC(=O)CCc2nnc3ccc(NCc4ccco4)nn23)cc1 | 38.5% (inactive) | –
O=C(Nc1nonc1-c1ccc(Cl)cc1)c1ccco1 | -12.8% (inactive) | –

SMILES | inhibition (at 35 µM) | inhibition (confirmation average, at 20 µM) [%]
CC1CCCCN1CCCNc1ccc(C(CC(N)=O)NC(=O)c2ccccc2)cc1[N+](=O)[O-] (stereo not drawn) | -8.3% (inactive) | –
CN1/C(=C\C(=O)c2cccnc2Cl)C(C)(C)c2ccccc21 | -6.3% (inactive) | –
O=C(N/N=C/c1cc(Cl)cc([N+](=O)[O-])c1O)C(O)(c1ccccc1)c1ccccc1 | 1.2% (inactive) | –
Cc1cc(C)n(Cc2cnc(N3CCOCC3)s2)n1 | -7.9% (active) | 107
Fc1ccccc1N=C1Nc2cccc3cccc1c23 | -3.8% (inactive) | –
O=C(CCCN1C(=O)/C(=C\c2ccco2)SC1=S)Nc1cccc2ccccc12 | 91.9% (inactive) | -11.3
COc1ccc(S(=O)(=O)NCCCCOc2ccc(Cl)cc2)cc1 | 25.8% (inactive) | –
Cc1ccc(-n2c(C)cc(/C=N/Nc3ccc([N+](=O)[O-])cn3)c2C)c(C)c1 | 6.6% (inactive) | –
Cc1cc(C)cc(NC(=O)CCN2C(=O)c3ccccc3C2=O)c1 | -1.3% (inactive) | –
CC(C)CN(CC(C)C)C(=O)CN1c2cccc3cccc(c23)S1(=O)=O | -14.9% (inactive) | –
CCOC(=O)C(Cc1ccccc1)NC(=O)CCC(=O)c1ccc(OC)cc1 (stereo not drawn) | -3.3% (inactive) | –
COc1ccc(NS(=O)(=O)c2ccc(F)cc2F)cn1 | 65.2% (active) | –
Cc1c(Cl)cnc(NC(=O)COC(=O)c2ccc(S(=O)(=O)NCc3ccco3)cc2)c1Cl | 58.6% (active) | 87.4
COCc1c(C(=O)N/N=C(\C)c2ccncc2)nnn1-c1nonc1N | 1.9% (inactive) | –
CCOc1ccc(NC(=O)c2cccc3c2C(=O)N(CC2CCCO2)C3)cc1 (stereo not drawn) | 3% (inactive) | –
CCOC(=O)CC1(NC(=O)c2cc(COc3cncc(Cl)c3)on2)CCCCC1 | -10.4% (inactive) | –
Cc1ccc(C(C)C)cc1OCC(=O)Nc1ccccc1N1CCCC1 | -15.8% (inactive) | –
O=C(COC(=O)C12CC3CC(CC(C3)C1)C2)NCc1ccco1 | 50.9% (active) | 92.2
COc1ccc(NC(=O)CN(C)C(=O)CNC(=O)C2CCCCC2)cc1 | -4% (inactive) | –
Cc1cccc(C(=O)NC(=S)N(C)C2CCCCC2)c1 | -8.7% (inactive) | –
Cc1cc(C)c2c3c(sc2n1)C(c1ccccc1)C(C#N)=C(N)O3 (stereo not drawn) | 1% (inactive) | 28.6
CS(=O)(=O)N1CCc2cc(C(=O)Nc3ccccc3Br)ccc21 | -0.6% (inactive) | –
COc1ccc(S(=O)(=O)Nc2ccccc2C(=O)N2CCCC2)cc1C | -2.4% (inactive) | –
O=C1N/C(=C/c2cccn2-c2ccccc2)C(=O)N1c1cccc(Cl)c1 | 2.6% (inactive) | –

SMILES | inhibition (at 35 µM) | inhibition (confirmation average, at 20 µM) [%]
O=C(COc1ccc([N+](=O)[O-])cc1)Nc1ccc(N2CCCC2)cc1 | 13.8% (inactive) | –
Cc1ccc(Cl)c(OCC(=O)N2CCc3ccccc3C2)c1 | -9.4% (inactive) | –
Cc1ccc(C(=O)O)cc1-c1ccc(/C=C2\SC(=O)N(CC(=O)Nc3ccc4c(c3)OCO4)C2=O)o1 | 59.7% (active) | –
COC(=O)c1cnn2c(C(F)(F)F)cc(-c3ccco3)nc12 | -0.4% (inactive) | –
CCOc1ccc(-c2n[nH]c(=S)n2/N=C/c2cc3c(cc2[N+](=O)[O-])OCO3)cc1 | 86.2% (active) | 80.4
CN(CCOc1ccccc1)C(=O)c1cc(COc2c(F)cccc2F)on1 | -0.6% (inactive) | –
O=C(CSCc1ccccc1)N1CCc2ccccc21 | 2.4% (inactive) | –
COc1ccc(NS(=O)(=O)c2ccc(N3CCOCC3)c(NC(=O)c3ccccc3Br)c2)cc1 | -4.7% (inactive) | –
Cc1c(CC(=O)N2CCN(C(=O)C3COc4ccccc4O3)CC2)c(=O)oc2c(O)c(O)ccc12 (stereo not drawn) | 61% (active) | 103
Cc1cccc(NC(=O)c2sc3nc(N4CCOCC4)c4c(c3c2N)CCCC4)c1 | -4.2% (inactive) | –
COc1ccc(CN2CCN(C(=O)CCC(=O)Nc3nnc(C(C)C)s3)CC2)cc1F | -7.1% (inactive) | –
COc1cc(CC(=O)NCc2cccs2)cc(OC)c1OC | -15% (inactive) | –
Cc1ccc(N2NC(=O)/C(=C/C=C/c3ccco3)C2=O)cc1C | 45.7% (inactive) | –
O=C(CN1C(=O)c2cccnc2Oc2ccc(Cl)cc21)Nc1ccc(F)cc1 | -8.2% (inactive) | –
O=C(NC(=S)Nc1ncccn1)c1ccccc1Br | -2% (inactive) | –
Oc1c(Cl)cc(Cl)c(Cl)c1Cc1c(O)c(Cl)cc(Cl)c1Cl | 51% (active) | 96.3
N#CC1=C(N)N(c2ccc(F)cc2)C(=O)C1 | 50% (active) | –
COc1ccc(OC)c(S(=O)(=O)n2c([N+](=O)[O-])cnc2C)c1 | -9.3% (inactive) | –
Oc1ccc(N=Cc2c(O)ccc3ccccc23)cc1 | 19% (inactive) | –
O=C(/C=C/c1ccco1)Nc1cccc(-c2nc3ccccc3[nH]2)c1 | -7.2% (inactive) | –
S=C(NCc1ccc2c(c1)OCO2)NCc1ccco1 | -0.2% (inactive) | –

From PubChem BioAssay AID2012 (Sanford-Burnham Center for Chemical Genomics, 2009)
